Among the data in PubChem BioAssay (NCI) are growth values, retold here.

Among the test systems are T-47D breast; BT-549 breast; MDA-MB-435 melanoma; SW-620 colon; MCF7 breast; HCT-116 colon; HCC-2998 colon; KM12 colon.
Holding throughout (experiment): NCI-60 one-dose screen, 48 h (100 = growth as untreated, 0 = no growth, -100 = all killed)
What all share (settings): 10 µM unless noted

Compounds without any hit were thinned out: in the full panel of roughly 83,000, 20% have a hit.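 Testing used 96-well plates and a 48-hour single-concentration exposure. Example: -40 means 40% of the starting cells died.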 Unmarked numbers belong to inactive results. Activity calls are given as the source filed them. The calls were made as follows: active = growth percent below 10; inactive = the rest.

For `O=S(=O)(Nc1ccc(NS(=O)(=O)c2ccccc2)c(Cl)c1)c1ccccc1`, the growth in the test with T-47D breast was 106%; in the test on BT-549 breast it was 105%; in the test on MDA-MB-435 melanoma, 107%; with SW-620 colon, 99.1%; in the test with MCF7 breast it was 91.6%; in the test on HCT-116 colon it was 97.6%. The growth in the test on HCC-2998 colon and in the test with KM12 colon was 104% each time.
Regarding `O=C(O)c1c(=O)cccc2ssc12`, the growth is -43% (active) in the test with T-47D breast; 20.2% with BT-549 breast; 23.3% with MDA-MB-435 melanoma; -34.4% (active) with SW-620 colon; -17% (active) in the test with MCF7 breast; 2.36% (active) in the test on HCT-116 colon. Besides, the growth in the test with HCC-2998 colon is 13.5%; with KM12 colon it was 3.59% (active).
On to `COC(=O)c1ccc(NC(=O)c2ccc(-c3cccc([N+](=O)[O-])c3)o2)cc1`, for which the growth with T-47D breast was 96.4%; in the test on BT-549 breast, 98.9%; with MDA-MB-435 melanoma, 101%; with SW-620 colon it was 101%; in the test with MCF7 breast, 76.8%; in the test on HCT-116 colon it was 96%. Besides, the growth in the test with HCC-2998 colon and in the test on KM12 colon was 102% each time.
As to `O=C(Cc1ccccc1Nc1c(Cl)cccc1Cl)NN1C(=O)/C(=C/c2ccc(Br)cc2)SC1=S`, the growth with T-47D breast is 107%; with BT-549 breast, 105%; in the test on MDA-MB-435 melanoma it was 107%; in the test with SW-620 colon, 98.5%; in the test with MCF7 breast it was 100%; with HCT-116 colon it was 103%. Also, the growth in the test with HCC-2998 colon was 106%; with KM12 colon, 107%.
Regarding `CCc1nc(N)nc(N)c1C#CC(C)c1ccc(-c2ccncc2)cc1Cl` (stereo not drawn), the growth in the test on T-47D breast was 24%; in the test with BT-549 breast it was 23.3%; with MDA-MB-435 melanoma it was 22.1%; with SW-620 colon, 20.8%; in the test on MCF7 breast, 14.2%; in the test on HCT-116 colon it was 13.6%. The figures for the growth in the test with HCC-2998 colon and in the test on KM12 colon were 25.4% and 12.7%, respectively.
In the case of `O=C1Nc2c(ccc(Cl)c2Cl)/C1=C\c1ccc(C(F)(F)F)cc1`, the growth in the test on T-47D breast was 77.2%; in the test with BT-549 breast, 75.2%; in the test with MDA-MB-435 melanoma, 95.4%; in the test on SW-620 colon, 67.1%; in the test with MCF7 breast, 52.1%; with HCT-116 colon, 68.2%. The growth in the test on HCC-2998 colon is 92.4%; in the test with KM12 colon, 71.2%.
On to `COc1cccc(-c2nc3sccn3c2-c2ccnc(NCCCNS(=O)(=O)c3cccc(Cl)c3)c2)c1`, for which the growth with T-47D breast was -4.56% (active); in the test with BT-549 breast it was 20.2%; with MDA-MB-435 melanoma, 37.4%; with SW-620 colon, 67.5%; with MCF7 breast, 44.4%; in the test on HCT-116 colon, 34%. The growth in the test with HCC-2998 colon is 81.6%; in the test on KM12 colon it was 64.8%.
`COc1ccc(/C=N/C2=C(C#N)C(c3ccc(N(C)C)cc3)c3ccc4ccccc4c3O2)cc1` (stereo not drawn): the growth with T-47D breast is 72%; in the test with BT-549 breast, 48.4%; in the test with MDA-MB-435 melanoma, 4% (active); with SW-620 colon it was 46.1%; in the test with MCF7 breast it was 45%; in the test on HCT-116 colon, 43.4%. In addition, the growth in the test on HCC-2998 colon is 96.3%; with KM12 colon, 44.1%.
Take `CCc1c(Nc2ccccc2C)nc(N)[nH]c1=O`: the growth is 114% with T-47D breast; 102% in the test on BT-549 breast; 106% in the test on MDA-MB-435 melanoma; 106% in the test on SW-620 colon; 97% in the test with MCF7 breast; 98.4% in the test on HCT-116 colon. For the same compound, the results for the growth with HCC-2998 colon and in the test with KM12 colon were 101% and 104%, respectively.
Take `O=[N+]([O-])c1cnc(N2CCN(CC3CC3)CC2)nc1N1CCN(CC2CC2)CC1`: the growth is 100% with T-47D breast; 88.9% in the test with BT-549 breast; 98.1% with MDA-MB-435 melanoma; 90.9% with SW-620 colon; 96.4% with MCF7 breast; 86% in the test on HCT-116 colon. The results for the growth in the test on HCC-2998 colon and in the test with KM12 colon were 99% and 100%, respectively.
In the case of `COc1cc2c(cc1-c1c(C)noc1C)ncc1nc(C3CCOCC3)n([C@@H](C)COC(F)F)c12`, the growth with T-47D breast was 38.1%; with BT-549 breast it was 64.1%; in the test on MDA-MB-435 melanoma, 39.7%; in the test on SW-620 colon, 63.4%; in the test on MCF7 breast it was 18.4%; with HCT-116 colon it was 30.5%. In addition, the growth in the test with HCC-2998 colon was 43.3%; with KM12 colon it was 48.8%.
As for `COc1ccc(-c2nc3ccc(-c4nc5ccc(N6CCN(c7ccncc7)CC6)cc5[nH]4)cc3[nH]2)cc1OC`, the growth with T-47D breast was 6.91% (active); in the test on BT-549 breast, 39.4%; with MDA-MB-435 melanoma it was 31.4%; in the test with SW-620 colon, 35.6%; with MCF7 breast, 12.3%; with HCT-116 colon, 17.8%. For the same compound, the growth in the test with HCC-2998 colon is 34.9%; in the test with KM12 colon, 92.8%.
`O=C1/C(=C/N2N=C(c3ccc4ccccc4c3)CC2c2ccccc2O)SC(=S)N1c1cccnc1` (stereo not drawn): the growth in the test with T-47D breast was 44.5%; with BT-549 breast, 6.36% (active); with MDA-MB-435 melanoma it was -48.7% (active); in the test with SW-620 colon, 24%; in the test with MCF7 breast it was 17.3%; in the test on HCT-116 colon, 10.9%. The figures for the growth in the test on HCC-2998 colon and in the test with KM12 colon were 28.5% and 18.2%, respectively.
Turning to `COc1ccccc1NS(=O)(=O)c1ccc2oc(SC(C)C)nc2c1`, the growth in the test with T-47D breast was 67.2%; in the test with BT-549 breast, 87.6%; in the test on MDA-MB-435 melanoma, 88.2%; in the test on SW-620 colon, 102%; in the test on MCF7 breast, 82.3%; in the test with HCT-116 colon it was 63.4%. Besides, the growth in the test on HCC-2998 colon is 26%; with KM12 colon, 98.7%.
Take `CC1=C(O)C(=O)C(C(C#N)(C#N)C(C#N)C#N)C1` (stereo not drawn): the growth in the test on T-47D breast was 107%; in the test with BT-549 breast it was 95%; with MDA-MB-435 melanoma, 96.8%; in the test on SW-620 colon, 102%; in the test on MCF7 breast it was 92.1%; with HCT-116 colon it was 102%. For the same compound, the growth is 95.3% in the test with HCC-2998 colon and 97.7% with KM12 colon.
`CC1=C[C@H]2c3c(c(O)c(O)c4oc5ccccc5c(=O)c34)[C@H](c3cc(O)c(O)c4oc5ccccc5c(=O)c34)[C@H]2C(C)(C)C1`: the growth was 9.72% (active) with T-47D breast; -15.3% (active) in the test with BT-549 breast; -36% (active) in the test with MDA-MB-435 melanoma; 11.9% in the test on SW-620 colon; 9.6% (active) with MCF7 breast; -84.8% (active) in the test with HCT-116 colon. The values for the growth in the test with HCC-2998 colon and in the test with KM12 colon were 11.6% and -1.27% (active), respectively.
